Holding throughout (design): species or system human, MV4-11 + K-562 + COLO205 + SK-N-BE2 + OVCAR-8
One experiment relates to LIMK1. To be noted: read-out: apparent Kd, n = 1.
In a further experiment the test system is PIM2. To be noted: read-out: apparent Kd, compound concentrations: 100 nM and 1000 nM (sheet 'Samples'), n = 1.
A further experiment deals with PKN3. To be noted: read-out: apparent Kd, n = 1.
Another experiment deals with AURKA. To be noted: read-out: apparent Kd; compound concentrations: 100 nM and 1000 nM (sheet 'Samples'), CATDS: 6.4898936627914502E-2; n = 1.
The test system of a further experiment is CDK4. The note with it: read-out: apparent Kd, n = 1.
A further experiment relates to SIK3. To be noted: read-out: apparent Kd; compound concentrations: 100 nM and 1000 nM (sheet 'Samples'), CATDS: 1.4935731096458E-2; n = 1.
The next experiment concerns CDK7. The note with it: read-out: apparent Kd, n = 1.
The subject of the next experiment is ERCC2. The note with it: read-out: apparent Kd, n = 1.
Another experiment concerns MAPK10. The note with it: read-out: apparent Kd; compound concentrations:100 nM and 1000 nM (sheet 'Samples'); n = 1.
A further experiment deals with CSNK1A1. The note with it: read-out: apparent Kd, n = 1.
The subject of a further experiment is SYK. The note with it: read-out: apparent Kd; compound concentrations: 100 nM and 1000 nM (sheet 'Samples'), CATDS: 3.0941649644307598E-2; n = 1.
A further experiment has as its system STK10. To be noted: read-out: apparent Kd; compound concentrations:100 nM and 1000 nM (sheet 'Samples'); n = 1.
Another experiment has as its system MAPK11. To be noted: read-out: apparent Kd, n = 1.
The subject of a further experiment is PIK3CG. The note with it: read-out: apparent Kd, compound concentrations: 100 nM and 1000 nM (sheet 'Samples'), n = 1.
The next experiment has as its system ADCK3. The note with it: read-out: apparent Kd, n = 1.
Another experiment concerns BMPR1A. To be noted: read-out: apparent Kd; compound concentrations:100 nM and 1000 nM (sheet 'Samples'); n = 1.
Another experiment has as its system NUAK1. To be noted: read-out: apparent Kd; compound concentrations:100 nM and 1000 nM (sheet 'Samples'); n = 1.
In a further experiment the test system is EPHB3. The note with it: read-out: apparent Kd; compound concentrations: 100 nM and 1000 nM (sheet 'Samples'), CATDS: 4.67907505867102E-2; n = 1.
Where [1] appears, read: compound concentrations:100 nM and 1000 nM (sheet 'Samples').

Where two headings read alike, the source gives them in different places.

For the compound `CC(C)c1nc(-c2ccc(F)c(NS(=O)(=O)c3c(F)cccc3F)c2)c(-c2ccnc(Nc3ccc(N4CCOCC4)nc3)n2)s1` [GSK1804250A], in the experiment with LIMK1 (setting [1]), the potency estimated from few doses was 125 nM. `COc1ccc(-c2nc3n(c2-c2ccncc2)CCC3)cc1.COc1ccc(-c2nc3n(c2-c2ccncc2)CCC3)cc1.O=S(=O)(O)O.O=S(=O)(O)O` [SKF-104493-B2]: the potency estimated from few doses was 1570 nM with PIM2 (CATDS: 0.11675722362862); 911 nM in the experiment on PKN3 (compound concentrations: 100 nM and 1000 nM (sheet 'Samples'), CATDS: 0.15312963325727599). With `CN1CCN(Cc2ccc(NC(=O)Nc3ccc(N(C)c4ccnc(Nc5ccc(CS(C)(=O)=O)cc5)n4)cc3)cc2)CC1.Cl` [GW827654A], the potency estimated from few doses with AURKA was 288 nM. In the case of `CC(=O)N1CCN(c2ccc(Nc3nccc(-c4sc(C(C)C)nc4-c4cccc(NS(=O)(=O)c5cccc(Cl)c5)c4)n3)cn2)CC1` [GSK1660437A], the potency estimated from few doses in the experiment with LIMK1 (compound concentrations: 100 nM and 1000 nM (sheet 'Samples'), CATDS: 8.9017548853229503E-2) was 288 nM.

On to `CC(C)c1nc(-c2cccc(NS(=O)(=O)c3c(F)cccc3F)c2F)c(-c2ccnc(Nc3ccc(N4CCOCC4)nc3)n2)s1` [GSK2008607A], for which, in the experiment on LIMK1 (compound concentrations: 100 nM and 1000 nM (sheet 'Samples'), CATDS: 3.4604855317968697E-2), the potency estimated from few doses was 358 nM.

`CC(C)c1nc(-c2cccc(NS(=O)(=O)c3c(F)cccc3F)c2)c(-c2ccnc(Nc3ccc(N4CCOCC4)nc3)n2)s1.Cl` [GSK1723980B]: the potency estimated from few doses in the experiment with CDK4 (compound concentrations: 100 nM and 1000 nM (sheet 'Samples'), CATDS: 1.44710084593789E-2) was 1810 nM; with LIMK1 (compound concentrations: 100 nM and 1000 nM (sheet 'Samples'), CATDS: 8.5923205073472897E-2), 36.9 nM; in the experiment with SIK3, 1520 nM. Turning to `Cl.Cn1c(=O)c(Cc2ccc(F)cc2F)cc2cnc(NC3CCOCC3)nc21` [RO3308757-001], the potency estimated from few doses is 331 nM with CDK7 (setting [1]), 239 nM with ERCC2 (setting [1]) and 886 nM in the experiment on MAPK10.

Regarding `Clc1ccc(-c2nn3ncccc3c2-c2ccnc(Nc3ccccc3)n2)cc1` [GW829055X], the potency estimated from few doses is 1960 nM in the experiment with CDK4 (compound concentrations: 100 nM and 1000 nM (sheet 'Samples'), CATDS: 3.2528026841687298E-2); 1900 nM with CSNK1A1 (compound concentrations: 100 nM and 1000 nM (sheet 'Samples'), CATDS: 3.2884610425315097E-2); 2070 nM in the experiment on PIM2 (CATDS: 3.1911296970739501E-2); 2270 nM in the experiment on SYK. Consider `COc1cc2ncn(-c3cc(OCc4sccc4Cl)c(C(N)=O)s3)c2cc1OC` [GSK448459A], for which the potency estimated from few doses in the experiment on STK10 was 333 nM. Consider `COc1ccc(-c2nn3ncccc3c2-c2ccnc(Nc3ccc4c(c3)OCCO4)n2)cc1` [GW827106X], for which the potency estimated from few doses with MAPK11 (compound concentrations: 100 nM and 1000 nM (sheet 'Samples'), CATDS: 6.1190831662216998E-2) was 956 nM; with PIK3CG (CATDS: 5.53437190113686E-2), 1180 nM. In the case of `Cc1ccc(NC(=O)c2ccc(Cl)cc2)cc1-c1ccc(C(=O)Nc2ccncc2)cc1` [GSK1398467A], the potency estimated from few doses in the experiment with CDK4 (compound concentrations: 100 nM and 1000 nM (sheet 'Samples'), CATDS: 0.17554209006480601) was 1650 nM.

For the compound `COc1cc(F)c(F)c(F)c1C(=O)c1cnc(NC2CCN(S(C)(=O)=O)CC2)nc1N` [RO4600703-000], the potency estimated from few doses in the experiment on CDK4 (setting [1]) was 1310 nM; with CDK7 (setting [1]), 821 nM.

As for `CCCN1CCC(Oc2cc(Nc3nc(Nc4cccc(F)c4C(N)=O)c4cc[nH]c4n3)c(OC)cc2Cl)CC1` [GSK1713088A], the potency estimated from few doses with ADCK3 (compound concentrations: 100 nM and 1000 nM (sheet 'Samples'), CATDS: 0.349456505086152) is 604 nM; with CDK7 (compound concentrations: 100 nM and 1000 nM (sheet 'Samples'), CATDS: 0.191679480220071), 1740 nM; in the experiment with ERCC2 (compound concentrations: 100 nM and 1000 nM (sheet 'Samples'), CATDS: 0.17876672107785799), 2040 nM. On to `COc1cc2ncn(-c3cc(O[C@H](C)c4ccccc4Cl)c(C(N)=O)s3)c2cc1OC` [GSK237701A], for which the potency estimated from few doses in the experiment with STK10 is 574 nM.

Consider `COc1ccc(S(=O)(=O)NC2CCN(c3cc(C)nc(Nc4cccc(C#N)c4)n3)CC2)cc1.O=C(O)C(F)(F)F` [GSK1653539A], for which the potency estimated from few doses in the experiment with PIK3CG (CATDS: 0.32479738642046602) is 1380 nM. For the compound `COc1cc(N2CCN(C(C)C)CC2)ccc1Nc1nc(Nc2cccc(F)c2C(=O)O)c2cc[nH]c2n1` [GSK1819799A], the potency estimated from few doses in the experiment on PIM2 (CATDS: 4.4865682499900299E-2) was 1710 nM. With `NC(=O)c1cccnc1COc1cc(-c2ccc(N3CCOCC3)nc2)cc2ncccc12` [BI01125081], the potency estimated from few doses was 257 nM with ADCK3 (setting [1]), 1370 nM with BMPR1A and 1080 nM in the experiment on NUAK1. In the case of `Cc1ccc(CC(=O)N2CCc3cc(-c4cn(C)c5ncnc(N)c45)ccc32)cc1` [GSK2634758A], the potency estimated from few doses in the experiment on CDK4 (compound concentrations: 100 nM and 1000 nM (sheet 'Samples'), CATDS: 0.135917779714779) was 2250 nM. Regarding `Fc1ccc(-c2ncn(C3CCNCC3)c2-c2ccnc(Oc3ccc4c(c3)OCO4)n2)cc1` [SB-250715], the potency estimated from few doses is 1300 nM with CSNK1A1 (setting [1]) and 40.4 nM in the experiment with MAPK11 (setting [1]). Turning to `Fc1cccc(COc2ccc(Nc3ncncc3C#Cc3ccccc3)cc2Cl)c1` [GW651576X], in the experiment on EPHB3, the potency estimated from few doses is 2080 nM.

As for `Nc1c(C(=O)c2ccccc2)cnn1-c1ccc(F)cc1` [RO1151246-000], the potency estimated from few doses with MAPK11 (setting [1]) was 1420 nM; in the experiment with PKN3 (setting [1]) it was 2070 nM.

Regarding `Cc1ccc(-n2nc(C(C)(C)C)cc2NC(=O)Nc2ccc(OCCN3CCOCC3)cc2)cc1` [BIRB0876BS], in the experiment on ADCK3 (setting [1]), the potency estimated from few doses was 48.9 nM.

The values above are taken from PMC11062922 (Nature Chemical Biology, 2023).
